Experimental data from PubChem BioAssay (EPA / NIEHS).
Activity calls are given as the source filed them. The calls were made as follows: active = hit-call score of the fitted dose curve at least 0.9, where 1 is the maximum; inactive = score below 0.9.

Key:
[1] = BSK_hDFCGF_SRB: Viability Assessment in the BioMAP Diversity Plus: hDFCGF Assay (AID 2283061); details: primary human foreskin fibroblasts;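 also: cells exposed to compound for 24 h before the read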
Procedure, shortened: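 SRB-based viability read on primary human skin fibroblasts at 24 h: TCA fixation, 0.1% dye, 560 nm. Gain or loss of signal is fitted against the DMSO negative control.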

[2] = read-out: TIMP metallopeptidase inhibitor 1 (TIMP1), TIMP1 (gene 7076); assay: BSK_hDFCGF_TIMP1: BioMAP Diversity Plus: hDFCGF Assay for TIMP metallopeptidase inhibitor 1 (TIMP1) Biomarker Activity (AID 2283062); details: primary human foreskin fibroblasts; actives raise or lower the signal
Procedure, shortened: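 Bidirectional curve fitting against DMSO baseline yielded this endpoint, based on ELISA detection of TIMP-1 in primary human foreskin fibroblasts exposed to compound for 24 h.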

[3] = read-out: Monokine induced gamma interferon (MIG), CXCL9 (gene 4283); assay: BSK_hDFCGF_MIG: BioMAP Diversity Plus: hDFCGF Assay for Monokine induced gamma interferon (MIG) Biomarker Activity (AID 2283063); details: primary human foreskin fibroblasts; actives raise or lower the signal
Procedure, shortened: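 Endpoint derived by bidirectional fitting relative to DMSO; MIG quantified via ELISA in primary human foreskin fibroblasts harvested 24 h after dosing.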

[4] = read-out: Matrix Metallopeptidase 1 (MMP1), MMP1 (gene 4312); assay: BSK_hDFCGF_MMP1: BioMAP Diversity Plus: hDFCGF Assay for Matrix Metallopeptidase 1 (MMP1) Biomarker Activity (AID 2283064); details: primary human foreskin fibroblasts; actives raise or lower the signal
Procedure, shortened: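 Primary human foreskin fibroblasts exposed to chemicals for 24 h; MMP1 measured by ELISA. Cytotoxicity tracked by SRB staining in parallel cultures; bidirectional fit relative to DMSO.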

[5] = read-out: Vascular cell adhesion molecule 1 (VCAM1), VCAM1 (gene 7412); assay: BSK_hDFCGF_VCAM1: BioMAP Diversity Plus: hDFCGF Assay for Vascular cell adhesion molecule 1 (VCAM1) Biomarker Activity (AID 2283065); details: primary human foreskin fibroblasts; actives raise or lower the signal;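 as to AC50: VCAM-1 protein level quantified by ELISA after 24 h chemical exposure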
Procedure, shortened: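 Measured after 24 h chemical treatment of primary human skin fibroblasts, VCAM-1 was detected by ELISA and concentration-response analysed in both directions versus DMSO vehicle.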

[6] = read-out: Plasminogen activator inhibitor-1 (PAI1), SERPINE1 (gene 5054); assay: BSK_hDFCGF_PAI1: BioMAP Diversity Plus: hDFCGF Assay for Plasminogen activator inhibitor-1 (PAI1) Biomarker Activity (AID 2283066); details: primary human foreskin fibroblasts; actives raise or lower the signal
Procedure, shortened: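 PAI-1 levels, determined by ELISA, served as the endpoint in human foreskin fibroblast cultures exposed to compound for 24 h, with DMSO as baseline.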

[7] = read-out: Intercellular Adhesion Molecule 1 (ICAM1), ICAM1 (gene 3383); assay: BSK_KF3CT_ICAM1: BioMAP Diversity Plus: KF3CT Assay for Intercellular Adhesion Molecule 1 (ICAM1) Biomarker Activity (AID 2283067); details: primary human keratinocytes with fibroblasts; actives raise or lower the signal
Procedure, shortened: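 Bidirectional curve fitting against a DMSO baseline was applied to ICAM-1 ELISA signal from primary human skin co-cultures harvested 24 h after treatment, with SRB staining of parallel wells for overt cytotoxicity.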

[8] = read-out: Interferon-gamma inducible Protein 10 (IP10), CXCL10 (gene 3627); assay: BSK_KF3CT_IP10: BioMAP Diversity Plus: KF3CT Assay for Interferon-gamma inducible Protein 10 (IP10) Biomarker Activity (AID 2283068); details: primary human keratinocytes with fibroblasts; actives raise or lower the signal
Procedure, shortened: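 In a primary skin co-culture of keratinocytes and fibroblasts, IP-10 is quantified by ELISA at 24 h after dosing. SRB staining of parallel wells monitors overt toxicity. Curves are fitted both directions against DMSO.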

[9] = BSK_KF3CT_SRB: Viability Assessment in the BioMAP Diversity Plus: KF3CT Assay (AID 2283069); details: primary human keratinocytes with fibroblasts;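 also: total protein by sulforhodamine B staining as a cytotoxicity measure; read 24 h after compound addition; fitted for both signal gain and loss against DMSO baseline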
Procedure, shortened: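 Human keratinocyte and foreskin fibroblast co-culture exposed to chemical for 24 h. Total protein measured in parallel cultures by 0.1% sulforhodamine B staining after 10% TCA fixation, read at 560 nm; bidirectional fit relative to DMSO.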

[10] = read-out: Interleukin-1 alpha (IL1a), IL1A (gene 3552); assay: BSK_KF3CT_IL1a: BioMAP Diversity Plus: KF3CT Assay for Interleukin-1 alpha (IL1a) Biomarker Activity (AID 2283070); details: primary human keratinocytes with fibroblasts; actives raise or lower the signal
Procedure, shortened: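 Primary human keratinocyte plus foreskin fibroblast co-culture, dosed and measured at 24 h in 96-well plates. IL-1a level quantified by ELISA; bidirectional fit relative to DMSO.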

[11] = read-out: TIMP metallopeptidase inhibitor 2 (TIMP2), TIMP2 (gene 7077); assay: BSK_KF3CT_TIMP2: BioMAP Diversity Plus: KF3CT Assay for TIMP metallopeptidase inhibitor 2 (TIMP2) Biomarker Activity (AID 2283071); details: primary human keratinocytes with fibroblasts; actives raise or lower the signal
Procedure, shortened: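 Keratinocyte–fibroblast co-culture, 24 h exposure; TIMP-2 ELISA, DMSO-normalised bidirectional fit. Parallel SRB (0.1%, TCA-fixed, 560 nm) total-protein staining gauges cytotoxicity.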

[12] = read-out: Transforming growth factor beta 1 (TGFb1), TGFB1 (gene 7040); assay: BSK_KF3CT_TGFb1: BioMAP Diversity Plus: KF3CT Assay for Transforming growth factor beta 1 (TGFb1) Biomarker Activity (AID 2283072); details: primary human keratinocytes with fibroblasts; actives raise or lower the signal
Procedure, shortened: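 Signal changes in either direction, relative to DMSO, define activity here. TGF-b1 is read by ELISA from a human keratinocyte-fibroblast co-culture 24 h post-dose.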

[13] = read-out: C-C motif chemokine 2 (Homo sapiens) (UniProt P13500); assay: BSK_KF3CT_MCP1: BioMAP Diversity Plus: KF3CT Assay for Monocyte Chemoattractant Protein 1 (MCP1/CCL2) Biomarker Activity (AID 2283073); details: primary human keratinocytes with fibroblasts; actives raise or lower the signal
Procedure, shortened: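 Biomarker MCP-1 is measured by ELISA in primary human keratinocytes co-cultured with foreskin fibroblasts, 24 h after chemical treatment; DMSO serves as the negative control and activity baseline.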

[14] = read-out: Matrix Metallopeptidase 9 (MMP9), MMP9 (gene 4318); assay: BSK_KF3CT_MMP9: BioMAP Diversity Plus: KF3CT Assay for Matrix Metallopeptidase 9 (MMP9) Biomarker Activity (AID 2283074); details: primary human keratinocytes with fibroblasts; actives raise or lower the signal;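 as to AC50: MMP9 protein level quantified by ELISA in the co-culture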
Procedure, shortened: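 Human keratinocyte and foreskin fibroblast co-culture exposed to chemicals for 24 h; MMP9 biomarker measured by ELISA, bidirectional fitting relative to DMSO; cytotoxicity tracked by SRB total protein staining in parallel cultures.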

[15] = read-out: urokinase plasminogen activator (uPA), PLAU (gene 5328); assay: BSK_KF3CT_uPA: BioMAP Diversity Plus: KF3CT Assay for urokinase plasminogen activator (uPA) Biomarker Activity (AID 2283075); details: primary human keratinocytes with fibroblasts; actives raise or lower the signal
Procedure, shortened: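 Primary human keratinocyte/foreskin fibroblast co-culture exposed to chemical; uPA measured by ELISA at 24 h. Bidirectional fit versus DMSO, with parallel SRB total-protein staining for cytotoxicity.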

CD40, CD40 (gene 958) = assay: BSK_LPS_CD40: BioMAP Diversity Plus: LPS Assay for CD40 Biomarker Activity (AID 2283076); details: primary human HUVEC with PBMC; actives raise or lower the signal
Procedure, shortened: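 Using a multiplexed primary human co-culture (umbilical vein endothelium plus PBMC), CD40 was read by ELISA 24 h after dosing, with cytotoxicity tracked by sulforhodamine B staining of parallel cultures and activity fitted bidirectionally versus DMSO.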

[16] = read-out: E-selectin (Homo sapiens) (UniProt P16581); assay: BSK_LPS_Eselectin: BioMAP Diversity Plus: LPS Assay for Eselectin Biomarker Activity (AID 2283077); details: primary human HUVEC with PBMC; actives raise or lower the signal
Procedure, shortened: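 Dose chemical onto LPS-driven HUVEC/PBMC co-culture; after 24 h, run ELISA for E-selectin; fit up- and down-going responses relative to DMSO control.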

[17] = read-out: Interleukin-8 (IL8), CXCL8 (gene 3576); assay: BSK_LPS_IL8: BioMAP Diversity Plus: LPS Assay for Interleukin-8 (IL8) Biomarker Activity (AID 2283078); details: primary human HUVEC with PBMC; actives raise or lower the signal
Procedure, shortened: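 In this LPS system, chemical-treated human umbilical vein endothelium/PBMC co-cultures were harvested at 24 h for IL-8 ELISA.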

[18] = BSK_LPS_SRB: Viability Assessment in the BioMAP Diversity Plus: LPS Assay (AID 2283079); details: primary human HUVEC with PBMC;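 also: total protein by sulforhodamine B absorbance as a cytotoxicity measure; measured one day after compound addition; fitted in both directions against DMSO so loss or gain of signal counts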
Procedure, shortened: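 Cytotoxicity endpoint in human endothelial–PBMC co-culture: 24 h exposure, then SRB (0.1%) staining, 560 nm read.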

[19] = read-out: Interleukin-1 alpha (IL1a), IL1A (gene 3552); assay: BSK_LPS_IL1a: BioMAP Diversity Plus: LPS Assay for Interleukin-1 alpha (IL1a) Biomarker Activity (AID 2283080); details: primary human HUVEC with PBMC; actives raise or lower the signal
Procedure, shortened: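 Primary human HUVEC and PBMC co-culture stimulated with LPS is dosed and harvested at 24 h. Both increases and decreases in ELISA-measured IL-1a are scored relative to DMSO.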

Measured: AC50

Chain of E-selectin (Homo sapiens) (P16581 whole entry, looked up): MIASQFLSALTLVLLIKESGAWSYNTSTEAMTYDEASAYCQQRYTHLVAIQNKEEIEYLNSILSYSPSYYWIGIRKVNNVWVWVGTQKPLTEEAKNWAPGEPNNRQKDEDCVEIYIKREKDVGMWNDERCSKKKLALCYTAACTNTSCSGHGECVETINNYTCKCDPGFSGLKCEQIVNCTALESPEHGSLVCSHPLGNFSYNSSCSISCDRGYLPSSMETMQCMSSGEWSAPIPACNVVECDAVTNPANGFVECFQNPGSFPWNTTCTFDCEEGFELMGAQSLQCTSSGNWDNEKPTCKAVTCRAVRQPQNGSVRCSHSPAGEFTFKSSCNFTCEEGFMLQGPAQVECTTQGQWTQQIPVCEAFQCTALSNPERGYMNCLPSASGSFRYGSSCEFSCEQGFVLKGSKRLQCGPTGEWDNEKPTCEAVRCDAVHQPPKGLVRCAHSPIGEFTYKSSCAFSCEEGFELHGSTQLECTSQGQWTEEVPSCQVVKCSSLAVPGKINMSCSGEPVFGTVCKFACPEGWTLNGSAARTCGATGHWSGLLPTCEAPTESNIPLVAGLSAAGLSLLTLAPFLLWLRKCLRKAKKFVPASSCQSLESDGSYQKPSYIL

CC(C)(C)c1ccc(O)c(C(C)(C)C)c1
active: [1] 11.9 µM | [2] 11.5 µM | [3] 11.7 µM | [4] 11.3 µM | [5] 9.1 µM | [6] 10.3 µM | [7] 14.6 µM | [8] 14.2 µM | [9] 8.27 µM | [10] 9.23 µM | [11] 12 µM | [12] 8.63 µM | [13] 13.4 µM | [14] 9.23 µM | [15] 11.3 µM | CD40, CD40 (gene 958) 14 µM | [16] 13.3 µM | [17] 26.6 µM | [18] 17.7 µM | [19] 14.4 µM

CC(O)CO (stereo not drawn)
inactive: [1] | [2] | [3] | [4] | [5] | [6] | [7] | [8] | [9] | [10] | [11] | [13] | [14] | [15] | CD40, CD40 (gene 958) | [16] | [17] | [18] | [19]

CC(C)(C)c1cccc(C(C)(C)C)c1O
active: [1] 35.7 µM | [2] 36.3 µM | [3] 34.9 µM | [4] 35.9 µM | [5] 35.5 µM | [6] 36.6 µM | [7] 37.9 µM | [8] 37.5 µM | [9] 33.8 µM | [10] 31 µM | [11] 37.1 µM | [13] 34.4 µM | [14] 36.7 µM | [15] 39 µM
inactive: CD40, CD40 (gene 958) | [16] | [17] | [18] | [19]

COCC(C)OCC(C)O (stereo not drawn)
inactive: [1] | [2] | [3] | [4] | [5] | [6] | [7] | [8] | [9] | [10] | [11] | [12] | [13] | [14] | [15] | CD40, CD40 (gene 958) | [16] | [17] | [18] | [19]

OC1CCC(C2CCCCC2)CC1 (stereo not drawn)
inactive: [1] | [2] | [3] | [4] | [5] | [6] | [7] | [8] | [9] | [10] | [11] | [12] | [13] | [14] | [15] | CD40, CD40 (gene 958) | [16] | [17] | [18] | [19]

CC[C@H](C)[C@@H](C(=O)O)n1sc2ccccc2c1=O
active: [19] 25.9 µM
inactive: [1] | [2] | [3] | [4] | [5] | [6] | [7] | [8] | [9] | [10] | [11] | [12] | [13] | [14] | [15] | CD40, CD40 (gene 958) | [16] | [17] | [18]
